sEH activator: soluble epoxide hydrolase (human) activation; P34913; purified human sEH enzymatic activity, activator screen; actives 0.04% (n = 91,000); activation, % at 2 µM; in the data active = activation above about 37%
Target sequence (P34913 whole entry, looked up): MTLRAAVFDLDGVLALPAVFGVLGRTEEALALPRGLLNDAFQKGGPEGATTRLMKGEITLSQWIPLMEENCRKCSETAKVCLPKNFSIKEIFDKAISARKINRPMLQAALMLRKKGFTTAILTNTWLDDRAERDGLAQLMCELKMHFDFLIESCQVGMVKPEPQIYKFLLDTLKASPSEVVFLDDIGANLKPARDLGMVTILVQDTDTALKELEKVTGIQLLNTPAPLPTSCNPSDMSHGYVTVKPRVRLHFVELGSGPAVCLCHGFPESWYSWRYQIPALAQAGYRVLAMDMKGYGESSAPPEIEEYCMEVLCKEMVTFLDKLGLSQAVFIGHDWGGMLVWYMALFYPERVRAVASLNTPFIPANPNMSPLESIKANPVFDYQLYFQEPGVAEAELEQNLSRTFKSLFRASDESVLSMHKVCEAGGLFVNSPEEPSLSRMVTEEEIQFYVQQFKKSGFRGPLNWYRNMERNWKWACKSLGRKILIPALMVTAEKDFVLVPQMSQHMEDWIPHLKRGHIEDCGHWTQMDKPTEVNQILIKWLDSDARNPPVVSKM
CYP2C9 inhib: inhibitors of human CYP2C9; P11712; CYP2C9 Supersomes, luciferin-H conversion, luminescence; inhibition, % at 5 µM; actives 20% (n = 96,000); AID 777;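 active = blocking of liver enzyme CYP2C9 beyond about 50% at 5 µM, limit read from the data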
sEH inh: soluble epoxide hydrolase (human) inhibition; P34913; recombinant human sEH enzymatic activity assay; inhibition, % at 2 µM; actives 0.34% (n = 91,000); in the data active = inhibition above about 80%
CYP2C19 inhib: human CYP2C19 inhibition. inhibition, % at 5 µM. CYP2C19 Supersomes, luciferin-H EGE luminescence, 30 min. AID 778. actives 21% (n = 96,000);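 active = CYP2C19 inhibition above a set limit at 5 µM in the primary screen, cut at about 50% in these data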;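 note: plate controls were negative control wells for no effect and 2.5 mM tranylcypromine positive control for full effect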
CYP2C19 act: increases human CYP2C19 enzyme activity | P33261 | recombinant CYP2C19, luciferin-H EGE luminescence; hits give high values; 0 = fully inhibited enzyme, 1 = untreated enzyme | activation factor at 5 µM | 96,000 tested, under 10 active | AID 1025;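 active = activation factor of at least 2 at 5 µM in the primary screen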;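 note: 0 = wells with 2.5 mM tranylcypromine and 1 = vehicle-only wells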
CYP2C9 activ: increases human cytochrome P450 2C9 activity; recombinant CYP2C9, luciferin-H conversion, luminescence; hits give high values; factor 1 = untreated enzyme, 0 = blocked; activation factor at 5 µM; actives 1.4% (n = 96,000); AID 1024;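 active = activation factor of 2 or more for CYP2C9 at a 5 µM dose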;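 note: 0 = sulfaphenazole-blocked wells and 1 = vehicle-only wells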
Active calls of the source: *; . = not tested or not shown. The list is not random: actives were taken first. Their share in the collection is about 27%.

SMILES | sEH activator | CYP2C9 inhib | sEH inh | CYP2C19 inhib | CYP2C19 act | CYP2C9 activ
O=C(NCc1ccc(Cl)cc1Cl)C(=O)N1CCCCC1 | -2 | -282 | 3 | 17 | 0.8 | 3.8*
CCn1c(NC(=O)c2cccs2)nc2ccccc21 | -6 | 6 | 5 | 19 | 0.8 | 0.9
O=C1CCCN1CCCn1cnc2c([nH]c3ccc(F)cc32)c1=O | 8 | 0 | -9 | 2 | 1 | 1
O=C(CSc1ncc(-c2ccccc2)[nH]1)Nc1cccc(O)c1 | -6 | 21 | 4 | 62* | 0.4 | 0.8
Cc1cc(C)c2cc(CN(Cc3cccnc3)C(=O)c3ccc(F)cc3)c(Cl)nc2c1 | -5 | 46 | 7 | 52* | 0.5 | 0.5
COC(=O)c1ccc(C(=O)OC)c(NC(=O)CN(c2ccc3c(c2)OCO3)S(C)(=O)=O)c1 | 12 | 76* | -14 | 89* | 0.1 | 0.2
COC(=O)c1[nH]c2cc(OC)ccc2c1NC(=O)CCN1CCSCC1 | -1 | 45 | 2 | 17 | 0.8 | 0.6
COC(=O)Cn1ncc2c3ccccc3n(Cc3ccccc3)c2c1=O | -7 | 30 | 10 | 34 | 0.7 | 0.7
Cc1nn2c(=O)nc3sc4c(c3c2[nH]c1=O)CCCC4 | -4 | . | 9 | . | . | .
O=C(CCNc1ccccc1)c1ccc2c(c1)OCO2 | 10 | 48 | -12 | 63* | 0.4 | 0.5
Cc1cc(=O)[nH]c(SCC(=O)Nc2cccc3ccccc23)c1C#N | -8 | 86* | 6 | 26 | 0.7 | 0.1
COc1ccc(Cl)cc1C(=O)Nc1ccccc1N1CCN(C(=O)C(C)C)CC1 | 3 | 68* | -4 | 68* | 0.3 | 0.3
Cc1ccc(C(=O)CSc2nc3cc(S(=O)(=O)N4CCOCC4)ccc3o2)cc1 | . | 82* | . | 11 | 0.9 | 0.2
O=C(NCc1ccccc1)c1ccc(F)c(S(=O)(=O)N2CCOCC2)c1 | -16 | 24 | 18 | 4 | 1 | 0.8
CCOC(=O)/C=C1\SCC(=O)N1CC(=O)NC(C)C | 0 | -6 | 3 | 25 | 0.8 | 1.1
Cc1ccc(-c2noc(CN(C(=O)c3cccc(Br)c3)C(C)C)n2)cc1 | 3 | 87* | -4 | 82* | 0.2 | 0.1
COc1ccc2c(CC(=O)N(C)CC3COc4ccccc4O3)coc2c1 (stereo unspecified) | 12 | 88* | -15 | 99* | 0 | 0.1
C=C(C)C1Cc2c(C)nn(-c3cc(C)c4ccccc4n3)c2C1 (stereo unspecified) | 3 | . | 3 | . | . | .
Cc1cc2oc(=O)c3c(c2cc1OC(=O)c1ccco1)CCCC3 | -5 | -21 | 7 | 1 | 1 | 1.2
COc1ccc2c(c1)CCc1c(C(=O)NCCCn3ccnc3)noc1-2 | 1 | 69* | -2 | 82* | 0.2 | 0.3
Cn1c(SCc2nc3ccccc3n2CCO)nc2ccccc21 | . | 9 | . | 45 | 0.6 | 0.9
Cc1ccc(NC(=O)C(C)Sc2nnc(-c3cccnc3)n2-c2ccccc2)cc1 (stereo unspecified) | -1 | -4 | 1 | 1 | 1 | 1
O=C(COc1ccccc1-c1ccccc1)Nc1ccc(S(=O)(=O)NCc2ccco2)cc1 | -14 | 34 | 13 | -5 | 1 | 0.7
O=c1c2cnn(-c3ccccc3)c2ncn1/N=C/c1ccncc1 | 5 | . | -7 | . | . | .
Nc1ccc2nc(-c3ccc(Cl)cc3)[nH]c2c1 | -7 | 48 | 11 | 59* | 0.4 | 0.5
SMILES | sEH activator | CYP2C9 inhib | sEH inh | CYP2C19 inhib | CYP2C19 act | CYP2C9 activ
COc1ccccc1NC(=O)c1ccccc1SC | -2 | -284 | 2 | 5 | 1 | 3.8*
COc1ccc2[nH]c3ccccc3c2c1 | . | 3 | . | 55* | 0.5 | 1
O=C(NCc1ccccn1)Nc1ccc(Cl)c(Cl)c1 | 3 | . | 1 | . | . | .
COc1ccc(OC)c(CCNC(=O)Cn2sc3nc(C)cc(C)c3c2=O)c1 | -16 | 65* | 18 | 22 | 0.8 | 0.4
CN(C)S(=O)(=O)c1cccc(C(=O)N(Cc2ccc(F)cc2)Cc2ccco2)c1 | 3 | 51* | 0 | 6 | 0.9 | 0.5
Cc1nn(Cc2cccc(C(=O)NCC(C)C)c2)c(C)c1Br | -34 | . | 38 | . | . | .
CCc1cccc(CC)c1NC(=O)CSc1nnc(C(C)C)n1CC | 4 | -14 | -5 | 1 | 1 | 1.1
CCCCNC(=O)c1ccc(CNc2c(N3CCC(C(=O)OCC)CC3)c(=O)c2=O)cc1 | 4 | . | -2 | . | . | .
COc1ccc(N(CC(=O)Nc2ccc(S(=O)(=O)N3CCOCC3)cc2)S(=O)(=O)c2ccccc2)cc1 | -23 | 48 | 25 | 28 | 0.7 | 0.5
Cn1c(SCc2ccccn2)nnc1-c1cnccn1 | . | 6 | . | 10 | 0.9 | 0.9
Nc1sccc1C(=O)c1ccccc1 | -7 | 10 | 5 | -11 | 1.1 | 0.9
C/C(Cc1ccccc1)=N\NC(=O)CCCCCC(=O)N/N=C(\C)Cc1ccccc1 | -58 | 10 | 61 | 57* | 0.4 | 0.9
CN1/C(=C\C(=O)C(F)F)C(C)(C)c2ccccc21 | -1 | 53* | 0 | 34 | 0.7 | 0.5
O=C(C1CCN(S(=O)(=O)c2cccc3nsnc23)CC1)N1CC=C(c2ccccc2)CC1 | -13 | -24 | 11 | 26 | 0.7 | 1.2
C(=N\N1CCN(C2c3ccccc3-c3ccccc32)CC1)/c1cccs1 | -25 | 82* | 28 | 24 | 0.8 | 0.2
Cc1cccc(NC(=O)CC2SC(=NC3CCCCC3)NC2=O)c1 (stereo unspecified) | . | 66* | . | 27 | 0.7 | 0.3
O=C(Nc1nnc(CCS(=O)(=O)c2ccc(Br)cc2)s1)c1ccc([N+](=O)[O-])cc1 | -12 | -11 | 13 | -8 | 1.1 | 1.1
CCC(C)(C)NC(=O)CN(C(=O)c1snc(C(N)=O)c1N)c1ccc2c(c1)OCO2 | -79 | 57* | 80 | 38 | 0.6 | 0.4
CC(C)(Oc1ccc(Cl)cc1)C(=O)N/N=C/c1cn[nH]c1-c1ccccc1 | 3 | 72* | -2 | 72* | 0.3 | 0.3
COc1ccc(CCNC(=O)NC2CCCCC2)cc1OC | -63 | 1 | 64 | 82* | 0.2 | 1
CC(Sc1ccccn1)C(=O)Nc1ccccc1 (stereo unspecified) | 9 | 36 | -5 | 81* | 0.2 | 0.6
CCOC(=O)C1=C(c2ccccc2)N(C)C(=O)NC1c1ccc(OC(F)F)c(OC)c1 (stereo unspecified) | -32 | 83* | 34 | 69* | 0.3 | 0.2

High-throughput results from PubChem.
